Assay outcomes: PubChem, several laboratories
VLA-4 inh: inhibition in a human VLA-4 binding assay; VLA-4 expressing cells, ligand binding flow cytometry; inhibition, % (about 7 µM as worked out from the volumes in the protocol); 0.2% of 330,000 active; AID 2557; in the data active = inhibition above about 50%
Target sequence (P13612 whole entry, looked up): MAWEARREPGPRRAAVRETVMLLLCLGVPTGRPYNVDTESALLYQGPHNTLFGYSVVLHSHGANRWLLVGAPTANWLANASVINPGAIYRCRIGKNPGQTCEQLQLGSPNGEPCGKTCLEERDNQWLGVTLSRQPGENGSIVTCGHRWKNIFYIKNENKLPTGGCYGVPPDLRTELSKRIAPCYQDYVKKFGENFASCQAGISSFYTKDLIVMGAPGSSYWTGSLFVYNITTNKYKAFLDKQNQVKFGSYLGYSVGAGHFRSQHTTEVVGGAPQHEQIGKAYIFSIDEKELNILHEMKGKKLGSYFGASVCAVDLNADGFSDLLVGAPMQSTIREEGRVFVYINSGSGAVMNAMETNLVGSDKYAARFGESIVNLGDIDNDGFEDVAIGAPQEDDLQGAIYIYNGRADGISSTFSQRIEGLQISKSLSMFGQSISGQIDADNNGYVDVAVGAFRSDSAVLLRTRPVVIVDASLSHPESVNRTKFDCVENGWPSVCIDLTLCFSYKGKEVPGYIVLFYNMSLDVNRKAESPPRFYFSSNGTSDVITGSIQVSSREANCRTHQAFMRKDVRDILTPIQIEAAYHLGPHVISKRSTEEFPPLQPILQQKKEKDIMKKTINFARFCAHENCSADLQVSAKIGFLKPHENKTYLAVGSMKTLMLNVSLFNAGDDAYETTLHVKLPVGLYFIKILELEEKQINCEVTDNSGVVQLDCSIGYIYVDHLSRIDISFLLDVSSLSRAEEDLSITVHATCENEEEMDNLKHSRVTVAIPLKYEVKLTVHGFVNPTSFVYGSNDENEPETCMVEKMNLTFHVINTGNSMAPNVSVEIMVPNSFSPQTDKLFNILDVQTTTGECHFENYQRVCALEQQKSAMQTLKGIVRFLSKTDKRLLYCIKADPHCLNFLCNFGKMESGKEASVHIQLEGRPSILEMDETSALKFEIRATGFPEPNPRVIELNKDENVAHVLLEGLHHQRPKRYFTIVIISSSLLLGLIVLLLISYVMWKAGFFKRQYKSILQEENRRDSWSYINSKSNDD
ABCB6 inh MLPCN: blocks the human ABCB6 transporter; Q9NP58; 0.19% of 360,000 active; K562-ABCB6 porphyrin accumulation, flow cytometry, 1 h; active compounds read low; fluorescence ratio to DMSO, % at 10 µM;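 active = fluorescence ratio to DMSO below 75%, the collection mean minus 3 SD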;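 also: signal is porphyrin accumulated inside mitochondria; lower ratio means ABCB6 inhibition with less porphyrin fluorescence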
Exocytosis inh: blocks lytic granule exocytosis; TALL-104 LAMP-1 surface exposure, flow cytometry; cells stimulated with thapsigargin and PMA; inhibition, % at 10 µM; 0.66% of 360,000 active;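 active = inhibition above about 55%, limit read from the data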
CaV13 FRET inh: Primary screen for inhibitors of IQ motif and Ca2+-dependent inactivation inhibitor domain binding in CACNA1D, Förster resonance energy transfer in living cells, …. HEK cells, CFP/YFP FRET ICDI-IQ, plate reader, 10 min; percent FRET-ratio fall versus neutral wells. inhibition, % at 12.3 µM. 0.098% of 340,000 active. AID 743397;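 active = mean replicate inhibition of at least 30% and at least 1% of replicates passing that level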
VLA-4 allo CP: human VLA-4 allosteric modulation in cherry picked compounds; shares compounds with VLA-4 inh; U937 cells, HUTS-21 LIBS mAb binding, flow cytometry; LDV ligand present at threefold Kd; inhibition, % at 6.7 µM; 2% of 1,300 active; AID 2813; in the data active = inhibition above about 40%
Large screens that a line does not name were inactive (follow-up assays come after a bar, where shown). Shown are actives, neighbours in structure and some others; about 1.1% of the full set was active somewhere.

CCOC(=O)N1CCN(c2nc(C)c3c(n2)CC(C)CC3=O)CC1 (stereo not given)	VLA-4 inh 53 (no result: CaV13 FRET inh) | VLA-4 allo CP inactive
Cc1c(NC(=O)c2ccccc2N(C)S(=O)(=O)c2ccccc2)c(=O)n(-c2ccccc2)n1C	none | VLA-4 allo CP inactive
CCOc1cc(/C=C2/C(=O)ON=C2C)ccc1OCc1ccccc1	none (no result: ABCB6 inh MLPCN, Exocytosis inh)
Cc1ccc(S(=O)(=O)N2[C@@H](c3cccc(C)c3)C(C(=O)O)=C[C@H]2CC2CCCC2)cc1	none | VLA-4 allo CP inactive
CC(c1cccs1)N(Cc1ccco1)C(=O)Nc1ccc(Cl)c(Cl)c1 (stereo not given)	none
N#C/C(=C/c1ccc(N2CCCCC2)o1)C(=O)Nc1ccc(Cl)cc1	none
O=C(Cn1c(=O)oc2cc(S(=O)(=O)N3CCCCCC3)ccc21)NC1CCCCCCC1	none
Cc1ccc(-c2nn3c(C)nnc3c3ccccc23)cc1S(=O)(=O)NCCO	none | VLA-4 allo CP inactive
CCCCCCCCN1C(=O)[C@@H](CC(=O)NCc2cccs2)C[C@@]2(C(=O)OC)C1=C[C@H](C(C)(C)C)O[C@@H]2C	none (no result: VLA-4 inh, ABCB6 inh MLPCN, Exocytosis inh)
O=C(c1ccc(F)cc1)c1cc2ccc(O)cc2oc1=O	none
CCOC(=O)c1cc2nc(-c3ccccc3)cc(C)n2n1	none
COc1c2occc2c(OC)c2c(=O)cc(C)oc12	VLA-4 inh 51 | VLA-4 allo CP inactive
Cc1ccc(S(=O)(=O)Oc2ccc(/C=N/NC(=O)c3nn(C)cc3[N+](=O)[O-])cc2)cc1	none
CCOc1ccc(NC(=O)CN(C)C(=O)c2ccc(COc3ccccc3)o2)cc1OCC	VLA-4 inh 54 | VLA-4 allo CP inactive
CC(C)c1ccc(C2(C)NC(=O)N(CC(=O)NC3CCCC(C)C3C)C2=O)cc1 (stereo not given)	VLA-4 inh 52 | VLA-4 allo CP inactive
Cc1ccc(C(=O)NCc2ccc3c(c2)OCO3)c(Cl)c1	none (no result: VLA-4 inh)
CC(=NNC(=O)c1cccc(S(=O)(=O)N2CCOCC2)c1)c1ccc(Cl)cc1	none
O=C(Cc1ccccc1)Nc1cccc(N2C(=O)C=CC2=O)c1	VLA-4 inh 60 | VLA-4 allo CP inactive
CCOC(=O)CNS(=O)(=O)c1cc(-c2nnc(Nc3ccc4c(c3)OCO4)c3ccccc23)ccc1C	VLA-4 inh 61 | VLA-4 allo CP inactive
COc1cc(/C=C/c2noc(-c3ccccc3O)n2)cc(OC)c1OC	none | VLA-4 allo CP inactive
CCOC(=O)c1c(C)nc2sc3c(=O)n(-c4ccc(C)cc4)cnc3c2c1-c1ccc(OC)cc1	VLA-4 inh 94 (no result: CaV13 FRET inh) | VLA-4 allo CP inactive
C#C[C@]1(O)CC[C@H]2[C@@H]3CCc4cc(OC5CCCC5)ccc4[C@H]3CC[C@@]21C	VLA-4 inh 53 | VLA-4 allo CP inactive
Cc1ccc(-c2nn3c(C)nnc3c3ccccc23)cc1S(=O)(=O)N1CCN(CCO)CC1	none | VLA-4 allo CP inactive
Nc1[nH]c(C(=O)c2ccccc2)c(-c2cccc(C(F)(F)F)c2)c1C(=O)NCCc1c[nH]c2ccccc12	none (no result: VLA-4 inh, ABCB6 inh MLPCN, Exocytosis inh)
CC(=O)Nc1ccc(NC(=O)CN(c2cc(Cl)ccc2Cl)S(C)(=O)=O)cc1	VLA-4 inh 60 | VLA-4 allo CP inactive
COc1cccc(N2CCN(C(=O)CCCCCNc3nc(=S)[nH]c4ccccc34)CC2)c1	none
Cc1cc(C(=O)COC(=O)Cc2n[nH]c(=O)c3ccccc23)c(C)n1-c1ccc2c(c1)OCCO2	none
CCN(C[C@H]1N[C@@](Cc2ccccc2)(C(=O)OC)[C@H]2C(=O)N(Cc3ccccc3)C(=O)[C@@H]12)C(=O)C1CCCCC1	none | VLA-4 allo CP inactive
CC[C@@H]1C=C(C(=O)O)[C@H](c2ccc(F)cc2)N1S(=O)(=O)c1ccc(C)cc1	none
O=C(c1ccco1)N1CCN(C(=O)c2cc(-c3ccccn3)nc3ccc(Cl)cc23)CC1	none | VLA-4 allo CP inactive
Cc1cc(C(=O)N2CCN(C(=O)c3ccco3)CC2)ccc1[N+](=O)[O-]	VLA-4 inh 51 | VLA-4 allo CP inactive
N=c1sccn1CC(=O)NCCc1ccc(Cl)cc1Cl	VLA-4 inh 95 | VLA-4 allo CP inactive
COc1cccc(OC)c1C(=O)Nc1c(C)n(C)n(-c2ccccc2)c1=O	none (no result: CaV13 FRET inh) | VLA-4 allo CP inactive
Cc1nc(N2CCN(C(=O)c3ccco3)CC2)nc2c1C(=O)CC(C)C2 (stereo not given)	none
NC(=O)CC(NC(=O)c1cccc(Br)c1)c1ccc(N2CCC(N3CCCCC3)CC2)c([N+](=O)[O-])c1 (stereo not given)	VLA-4 inh 56 | VLA-4 allo CP inactive
COc1ccc(Cc2nc3ccc(S(N)(=O)=O)cc3[nH]2)cc1OC	VLA-4 inh 102 (no result: ABCB6 inh MLPCN, Exocytosis inh, CaV13 FRET inh) | VLA-4 allo CP inactive
COc1cc2c(c(OC)c1OC)C1(CCCCC1)CC2NC(=O)c1ccncc1 (stereo not given)	none (no result: VLA-4 inh, ABCB6 inh MLPCN, Exocytosis inh)
N=C(N)N=Nc1c(O)[nH]c2ccc(Br)cc12	VLA-4 inh 53 | VLA-4 allo CP inactive
COc1ccc(N2CCN(c3ccc(N)cc3C#N)CC2)cc1	none
COCCCNc1ccn2nc(-c3cccc(OCc4ccccc4)c3)cc2n1	none (no result: VLA-4 inh)
CCN(C[C@H]1N[C@@](Cc2ccccc2)(C(=O)OC)[C@H]2C(=O)N(Cc3ccccc3)C(=O)[C@@H]12)C(=O)COc1ccccc1	VLA-4 inh 56 | VLA-4 allo CP inactive
CC(OC(=O)c1ccc(O)cc1)C(=O)Nc1cc(C(F)(F)F)ccc1Cl (stereo not given)	none | VLA-4 allo CP inactive
NC(=O)OCC(O)COc1ccc(Cl)cc1 (stereo not given)	VLA-4 inh 57 | VLA-4 allo CP inactive
Cc1ccc(S(=O)(=O)N2[C@@H](c3ccc4c(c3)OCO4)C(C(=O)O)=C[C@H]2CC2CCCC2)cc1	none | VLA-4 allo CP inactive
CSc1ccc(CN(C)C(=O)C23CC4CC(CC(Cl)(C4)C2)C3)cc1	VLA-4 inh 64 | VLA-4 allo CP inactive
Nc1[nH]c(C(=O)c2ccccc2)c(-c2cccc3ccccc23)c1C(=O)NCc1ccc(Cl)cc1Cl	none (no result: VLA-4 inh, ABCB6 inh MLPCN, Exocytosis inh)
COc1ccc2cc1Oc1ccc(cc1)CC1c3c(cc(OC)c4c3Oc3cc5c(cc3O4)CCNC5C2)CCN1C (stereo not given)	VLA-4 inh 52 (no result: CaV13 FRET inh) | VLA-4 allo CP inactive
Cc1ccc(NC(=O)[C@H](NC(=O)[C@@H]2Cc3ccccc3CN2)c2ccccc2)cc1	none
COc1ccc(N2CCN(C(=O)c3cccc(NC4=NC5CS(=O)(=O)CC5S4)c3)CC2)cc1 (stereo not given)	none
Cc1ccc(NC(=O)C2CCN(C(=O)c3ccc(Cl)cc3)CC2)nc1	none | VLA-4 allo CP inactive
CCOC(=O)CNC(=O)c1ccc2[nH]c3ccccc3c2c1	none | VLA-4 allo CP inactive
CC(C)(C)c1ccc(C(=O)NCCCN2CCN(CCCNC(=O)c3ccc(C(C)(C)C)cc3)CC2)cc1	none | VLA-4 allo CP inactive
O=C(c1ccc2nc(N3CCOCC3)sc2c1)N1CCN(C(=O)c2ccco2)CC1	none | VLA-4 allo CP inactive
CC(Cc1ccccc1)Nc1ncnc2c1ncn2C1OC(CO)C(O)C1O (stereo not given)	none
